Only a selection was taken, and hits are over-represented in it overall.
FBPA Giardia inh: inhibitors of Giardia lamblia fructose-1,6-bisphosphate aldolase | Potency, µM (highest dose often 59.6 µM), without a hit: top-dose activity, negative = inhibition, hits mostly inhibitors | purified Giardia FBPA | AID 2451 | A8B2U2 | actives 0.71% (n = 290,000); note: potency is the fitted concentration of half-maximal effect; % is set by controls: 0 for no effect and ±100 for the full control effect; nearly all actives have a fitted effect of over 55% in size
Target sequence (A8B2U2 whole entry, looked up): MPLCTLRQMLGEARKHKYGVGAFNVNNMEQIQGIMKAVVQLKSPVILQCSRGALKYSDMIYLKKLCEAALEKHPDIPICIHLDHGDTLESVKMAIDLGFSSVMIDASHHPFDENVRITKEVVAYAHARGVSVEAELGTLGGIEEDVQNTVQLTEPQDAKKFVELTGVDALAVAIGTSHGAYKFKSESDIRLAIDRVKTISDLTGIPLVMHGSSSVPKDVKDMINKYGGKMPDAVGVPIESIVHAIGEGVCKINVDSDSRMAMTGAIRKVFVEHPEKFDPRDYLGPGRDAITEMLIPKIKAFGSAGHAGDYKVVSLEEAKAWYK
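40 nM FBPA preincubated 10 min at RT with compound (up to 57.5 uM final), then substrate plus GAPDH/TPI/NAD/arsenate coupling and diaphorase/resazurin added. Fluorescence read after 20 min at RT, 525/598 nm.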
RE007 growth inh: less growth of the S. pombe RE007 Vpr strain; S. pombe RE007 Vpr strain, BacTiter-Glo ATP luminescence, 24 h; Potency, µM (titrated, usually from 92.2 µM), inactives show at the top dose activity change, negative = less growth, usual class: inhibitors; actives 0.21% (n = 360,000); active = well fitted falling curve with a large enough effect; inconclusive = small, poorly fitted or top-dose-only effect; inactive = no such curve, though single readings can be large or run the other way; note: potency is the fitted concentration of half-maximal effect; % is set by controls: 0 for no effect and ±100 for the full control effect; nearly all actives have a fitted effect of over 50% in size
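Fission yeast strain RE007, carrying one chromosomally integrated HIV-1 vpr copy, was seeded at OD 0.01 in PMG+AL medium with 23 nL pinned compound. After 24 h at 30 °C and 99% humidity, viability was read by BacTiter-Glo luminescence.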
Cycloheximide cs: counter-screen for Shiga toxin inhibitors: cycloheximide protein synthesis inhibition | actives 12% (n = 300,000) | max response, % | cell reporter, cycloheximide protein synthesis inhibition counterscreen; in the data active = max response mostly above about 13%, no sharp cut-off; inactive = mostly below about 14%; note: read at 38.3 µM for the half of the compounds with a filed dose; 0% is about no effect
TbPYK inhibitor: blocks Trypanosoma brucei pyruvate kinase | Potency, µM (top dose mostly 76.8 µM), inactives show at the top dose activity, negative = inhibition, usual class: inhibitors | TbPYK enzyme, Kinase-Glo Plus ATP luminescence, 45 min | actives 0.12% (n = 410,000) | Q57TT1; note: potency is the fitted concentration of half-maximal effect; % is set by controls: 0 for no effect and ±100 for the full control effect; nearly all actives have a fitted effect of over 50% in size
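T. brucei PYK with substrate was exposed to pin-transferred compounds across a concentration series, then started with 130 uM ADP (final). After 45 min at room temperature, Kinase-Glo Plus luminescence was read, normalized and curve-fitted.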
LmPK inh: LmPK (Leishmania mexicana) enzyme inhibition; Q27686; AID 1721; Potency, µM (titrated, usually from 57.5 µM), for inactives: at the top dose activity change, negative = inhibition, hits mostly inhibitors; actives 0.37% (n = 290,000); purified LmPK, Kinase-Glo ATP luminescence, 1 h; note: potency is the fitted concentration of half-maximal effect; % is set by controls: 0 for no effect and ±100 for the full control effect
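0.1 nM LmPK, 0.5 mM PEP, 0.1 mM ADP; 50 mM imidazole pH 7.2, 7 mM MgCl2, 50 mM KCl; 1 h RT. Kinase-Glo luminescence readout, normalized to no-enzyme (full inhibition) and uninhibited wells.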
Shiga inhibitor: inhibitors of Shiga toxin in Vero cells; Vero cells, Shiga toxin protein synthesis inhibition reporter; inhibition, % at 38.7 µM; actives 9.2% (n = 290,000); AID 2315; in the data active = inhibition mostly above about 28%, no sharp cut-off; inactive = mostly below about 43%; note: 0% is about no effect
* = called active by the depositor; ? = inconclusive; . = not tested or not shown; + = active, no number; [ ] = remark or other dose. Unless noted, calls come from the whole dose curve; as a rule, active = well fitted curve in the direction sought with a large enough effect; inconclusive = small, poorly fitted or top-dose-only effect, or another doubt; inactive = no such curve, though single readings can be large; an effect the other way counts as inactive or inconclusive.

SMILES | FBPA Giardia inh | RE007 growth inh | Cycloheximide cs | TbPYK inhibitor | LmPK inh | Shiga inhibitor
COc1ccc(C(=O)O/N=C(\N)c2ccccc2)c(OC)c1 | -6% | ? | 32* | -11% | ? | 11
COc1ccc(-c2nc3ccccn3c2NCc2ccc3c(c2)OCO3)cc1 | 0% | ? | 22* | -3% | -22% | 49*
CC(C)C(=O)Nc1nnc(NC(=S)Nc2ccccc2)s1 | 5% | 0% | 34* | 0% | 1% | 68*
Cc1ccc(C(=O)NCCC(=O)N2CCOCC2)cc1 | . | 11% | 50* | 0% | -10% | 85*
Cc1cc2c(cc(C(=O)OC(C(=O)NCC3CCCO3)C(C)C)n2C)o1 (stereo unspecified) | -3% | 6% | 15* | -10% | -9% | 34
CC(/C=N/Nc1ncc(C)c(=O)[nH]1)=C\c1ccccc1 | -11% | 8% | 13 | 4% | 5% | 25
Cc1cc(C)cc(NC(=O)C(=O)NCCc2sc(-c3cccc(F)c3)nc2C)c1 | . | . | . | -2% | . | .
CCc1cccc(NC(=O)CCc2c(C)nn(-c3ccc(N4CCCCC4)nn3)c2C)c1 | 19% | -2% | 40* | 4% | 8% | 95*
COc1ccc(N(CC(=O)O)S(=O)(=O)c2ccc(C)cc2)cc1Cl | 13% | 5% | 15 | 7% | -1% | -10
O=C(CSCc1ccccc1F)NCc1ccccc1 | 1% | 7% | 44* | 4% | 1% | 72
Fc1ccc(CSc2nnc(-c3cccs3)o2)cc1 | -2% | 1% | 65* | -6% | 2% | 101*
CCNC(=O)NC(=O)COc1ccccc1C#N | 7% | -13% | 36* | 8% | -13% | 81*
CC1CC(C)CN(CC(=O)c2ccc(OC(F)F)cc2)C1 (stereo unspecified) | 4% | -12% | 34* | -5% | -4% | 26*
COc1ccc(-c2coc3c(C(=O)NCc4ccc(C(F)(F)F)cc4)cccc23)c(C)c1 | . | 9%[18.4 µM] | . | -10% | . | .
Cc1ccc(S(=O)(=O)N2CCCC(c3nc4c(nnn4Cc4ccc(OC(F)(F)F)cc4)c(=O)[nH]3)C2)cc1 (stereo unspecified) | . | . | . | -3% | . | .
Oc1ccccc1CNc1ccc(OC(F)(F)F)cc1 | -18% | ? | 35* | -9% | 2% | 55*
CCCC(=O)OCc1cnc(C)c2oc(=O)c(C(=O)Nc3cccc(C(F)(F)F)c3)cc12 | . | . | . | 2% | . | .
COCCn1c(-c2ccccc2)csc1=Nc1cccnc1 | -5% | 7% | 9 | -21% | -7% | -6
CC(C)CC(N)c1csc(Nc2ccc(C(F)(F)F)cn2)n1 (stereo unspecified) | . | 4% | . | -1% | . | .
COc1cc(/C=N\NC(=O)CC#N)ccc1OC/C=C/c1ccccc1 | -1% | -3% | -1 | 1% | 3% | 1
O=C(CCN1CCc2ccccc2C(c2ccccc2)C1)c1ccc2c(c1)OCCO2 (stereo unspecified) | -15% | 5.6µM* | 19* | ? | -1% | 25
Clc1cc(Cl)cc(Nc2ncnc(-n3cccc3)n2)c1 | 7% | -6% | -1 | 0% | 1% | -16
C=CCSc1nc(N)c2c3c(sc2n1)CN(C)CC3 | -27% | 1% | 21* | 5% | 0% | 12
COc1ccccc1C1CC(c2ccc(NS(C)(=O)=O)cc2)=NN1C(=O)c1ccccc1 (stereo unspecified) | -1% | 6% | 8 | 5% | -3% | 9
O=C(CS(=O)(=O)c1ccccc1)Nc1ccc(Cl)cn1 | . | 5% | 14 | 1% | -3% | 67*
SMILES | FBPA Giardia inh | RE007 growth inh | Cycloheximide cs | TbPYK inhibitor | LmPK inh | Shiga inhibitor
Cc1ccc2occ(/C=N/NC(=O)c3ccccc3O)c(=O)c2c1 | 7% | -10% | -1 | -10% | 2% | -4
Cc1[nH]n(C(N)=S)c(=O)c1N=Nc1ccc(Br)cc1 | 20% | -12% | 27* | -6% | 10% | 42*
CCc1ccc(-c2csc(NC(=O)COC(=O)CCc3nc4ccccc4s3)n2)cc1 | 8% | . | 48* | . | 3% | 53*
COc1ccc(/C=N/n2c(-c3cccs3)n[nH]c2=S)cc1 | 4% | -6% | -2 | 1.3µM* | -22% | -14
CC(C)C[C@@H](CNCC(=O)[C@H](Cc1ccccc1)NC(=O)c1[nH]cnc1C(=O)N[C@H](CN)CC(C)C)NC(=O)c1nc[nH]c1C(=O)N[C@@H](CC(=O)O)C(=O)O | . | 25% | . | 0% | . | .
Cc1[nH]n(-c2ccccc2)c(=O)c1C=NCc1ccncc1 | -3% | 7% | 11 | 17% | 2% | 10
CCC(C)CCN1CCN=C1Nc1ccccc1 (stereo unspecified) | . | -3% | . | -1% | . | .
O=c1[nH][nH]c(C(F)(F)F)c1C=NCc1cccs1 | 0% | 5% | -2 | 8% | 2% | -6
Clc1c(-c2ccccc2)nc2ccccn12 | -8% | -5% | 21* | -4% | -7% | 37
Cc1cc(-c2nnc(CCC(=O)N(C)C(C)c3cccs3)o2)no1 (stereo unspecified) | 3% | 10% | 48* | 3% | 7% | 77*
O=C(CN1CCC(n2nnc3cc(C(F)(F)F)ccc32)CC1)Nc1ccc2c(c1)CCC2 | -4% | 13% | -6 | 2% | 4% | -6
O=[N+]([O-])c1ccccc1N/N=C/c1cc2ccccc2nc1Cl | 5% | 0% | 38 | 2% | 8% | +
O=C1NCCN(Cc2ccc(Cl)c(F)c2)C1CC(=O)N1CCCO1 (stereo unspecified) | -15% | -25% | 13* | -9% | 0% | 38
O=c1c2ccccc2nnn1CSc1ccccc1 | -2% | -9% | 45* | -2% | ? | 92*
CCOC(=O)Cc1csc(NC(=O)CCc2ccccc2)n1 | 3% | 12% | -3 | -7% | -3% | -1
COc1ccccc1CNC(=O)Cc1ccc(OC)c(OC)c1 | 1% | -1% | -2 | 0% | -1% | -5
CCNc1ncc2nc(-c3ccc(Cl)cc3)c(=O)n(Cc3cccs3)c2n1 | 0% | . | . | . | . | .
N/C(=N\OC(=O)c1ccc2c(c1)OCO2)c1cccc([N+](=O)[O-])c1 | 1% | -19% | 31* | -23% | -10% | 88
Cc1ccc(Nc2nc(-c3ccc(C)cc3)c(CC(=O)O)s2)cc1 | -20% | -7% | 14* | -12% | 5% | 79
CC(=O)Nc1ccc(/C=C2\Sc3ccccc3C2=O)cc1 | 2% | 6% | 5 | -4% | -1% | 25
CCOC(=O)c1cc2sc(C)cc2n1CC(=O)Nc1ccc2c(c1)OCCO2 | -1% | -4% | 12* | 1% | 1% | 26
COc1cccc(C(=O)Nc2ccc(F)c(F)c2F)c1 | 0% | -30% | 35* | -1% | -28% | 136*
O=C(CSc1ccc(-c2ccccn2)nn1)N1CCCC1 | ? | 7% | 25* | ? | 2% | 43
COc1cc(-c2n[nH]c(=S)n2/N=C/c2cccn2C)cc(OC)c1OC | -15% | 9% | -3 | ? | 7.9µM* | 3
C=CCn1c(-c2cc(-c3ccc(C)cc3)nc3ccccc23)n[nH]c1=S | 2% | -1% | 13 | -31% | 7% | 13
Cn1cc(-c2cc3n(n2)CCC(=O)N3CCCC(=O)NCc2ccccc2)c2ccccc21 | . | . | . | 2% | . | .
